Data on 39 compounds can be found in PubChem BioAssay AID1347383 (Zoeller Lab, School of Medicine, Boston University, 2020).

SMILES strings stand for the structures. Active and inactive are the calls of the source.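 Rule for the calls: active = cell survival after UV exposure 2 SD above solvent-only control wells at 10 µM, confirmed on one or two repeats; inactive = the rest.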

A short description of this assay: cell survival after pyrene fatty acid photosensitization – ZR-82 cells, Analyticon library, screen 2, phospholipid biosynthesis inhibitor project, primary screen (AID 1347383).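 Note: survival reflects blocked phospholipid synthesis cutting uptake of the phototoxic fatty acid; compound and fatty acid exposure 3 h then viability read next day.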 The settings on record: ZR-82 CHO cells, pyrene-fatty acid UV killing, CellTiter Blue; at 10 µM; peroxisome-deficient CHO-K1 variant; with DGAT-1, DGAT-2 and ACAT inhibitors.
On to `CCCCc1c(CC=C(C)C)[nH]c(=O)c(C)c1O`, for which the outcome was inactive. Turning to `CC(C)=CCC/C(C)=C/Cc1c(O)c(CC=C(C)C)c2oc3ccc(O)cc3c(=O)c2c1O`, the outcome was inactive. The result for `Cc1c(O)cc(C(C)C)c(O)c1-c1c(C)c(O)cc(C(C)C)c1O` reads “inactive”. `CCCCCCCC(=O)C(C)NC(=O)CCC(=O)O` (centres undefined): the outcome was inactive.

Turning to `CO[C@@H]1C(=O)CC[C@]2(O)CO[C@H](CC=C(C)C)[C@](C)(O)[C@@]12O`, the outcome was inactive.

In the case of `C=C1CCC2[C@@](C)(CO)CCC[C@]2(C)[C@H]1CC/C(C)=C/CO` (some centres undefined), the outcome was inactive. The result for `C/C=C(/COC(=O)/C(C)=C/C)C(=O)OC/C=C/c1ccc(OC)cc1` reads “inactive”; that for `COc1cc(CC(C)C(C)Cc2ccc(O)c(OC)c2)ccc1O` (centres undefined), “inactive”; that for `C/C=C(/C)C(=O)OC1C(OC2(C)CCC3C(C4C(C)CCC42)C3(C)C)OC(C)C(O)C1O` (centres undefined), “inactive”. The result for `CC(C)Cc1cnc(CCC(N)=O)c(=O)[nH]1` reads “inactive”; that for `C=C1C(=O)O[C@@H]2C3=C(C)CCC[C@]3(C)CC[C@@]12O`, “inactive”; that for `C=C[C@H](/C=C\c1ccc(O)cc1)c1ccc(O)cc1`, “inactive”. On to `CC(=O)OC1CC2C(C)(C)C(=O)C=CC2(C)C2CC(=O)C3=C(CCC3C3=CC(O)OC3=O)C12C` (centres undefined), for which the result was inactive.

On to `C/C=C/C1=C(Cl)C(=O)[C@@H](O)[C@@]1(O)C(=O)OC`, for which the outcome was inactive. The result for `CCC(C)CC(C)/C=C/CCC(O)C(Cc1ccc(O)cc1)NC` (centres undefined) reads “inactive”.

Consider `C=C(COC(=O)C(C)C)C1Oc2cc(C(C)=O)ccc2C1OC(=O)C(C)C` (centres undefined), for which the outcome was inactive. As to `CC(C)c1ccc2c(c1)C(=O)CC1C(C)(C(=O)O)CCCC21C` (centres undefined), the outcome was inactive. Consider `C=CC#Cc1ccc(-c2cccs2)s1`, for which the result was inactive. The result for `O=C1c2ccc(O)cc2O[C@@H](c2ccc(O)c(O)c2)[C@@H]1O` reads “inactive”; that for `O=c1[nH]c2ccccc2c(-c2cccc(O)c2)c1O`, “inactive”; that for `COc1ccc(CC(C)C(C)Cc2ccc3c(c2)OCO3)cc1OC` (centres undefined), “inactive”. The result for `CCC(C)C1NC(=O)C(Cc2ccccc2)NC(=O)C(CCCCCC(=O)C(O)CO)NC(=O)C2CCCCN2C1=O` (centres undefined) reads “inactive”; that for `Cc1c(O)cc(O)c2c1OC(c1ccccc1)CC2=O` (centres undefined), “inactive”; that for `C/C=C(/C)C(=O)O[C@H]1CC(C)=C[C@@H](O)[C@]2(C)[C@@H]1[C@](O)(C(C)C)C[C@H]2OC(=O)/C(C)=C\C`, “inactive”.

As for `CC(C)(O)c1ccc2c(c1)CCC1C(C)(C(=O)O)CCCC21C` (centres undefined), the outcome was inactive. Regarding `Cn1c2c(c(=O)c3cc(O)ccc31)CC(C(C)(C)O)O2` (centres undefined), the outcome was inactive. For `O=C(O)c1cc(O)c2c(c1)C(=O)c1cc(O)cc(O)c1C2=O`, the result was inactive.

With `COc1ccc(CCc2cc(OC)cc(=O)o2)cc1`, the outcome was inactive. On to `C/C=C/[C@@H]1C=C[C@@H]2C[C@H](C)CC[C@H]2[C@]1(C)C(O)=C1C(=O)[C@@H](CO)N(C)C1=O`, for which the result was inactive. As to `CC(C)=CCCC(C)(O)C1CC[C@]2(C)C1CC[C@@H]1[C@@]3(C)CCC(=O)C(C)(C)[C@@H]3CC[C@]12C` (some centres undefined), the result was inactive.

In the case of `CC(C)(O)C(O)Cc1ccc2c(c1O)COC2` (centres undefined), the result was inactive. Take `CCC(C)C(=O)O[C@H]1CCC=C2C=C[C@H](C)[C@H](CC[C@@H](O)C[C@@H](O)CC(=O)O)[C@H]21` (some centres undefined): the result was inactive. In the case of `C[C@H](O)c1nc2ccccc2c(=O)[nH]1`, the outcome was inactive.

Take `CC/C=C/CC1=C(CCCCCCCC(=O)O)CCC1=O`: the outcome was inactive. Consider `CC1=CC2C3C(C(C)=C4C3[C@@](C)(O)CC[C@H]3[C@H](C)C(=O)O[C@H]43)C13C2[C@@](C)(O)CC[C@H]1[C@H](C)C(=O)O[C@@H]13` (some centres undefined), for which the outcome was inactive. For `CC1(C)C=Cc2c(ccc3c2O[C@@H]2COc4cc5c(cc4[C@@]2(O)C3=O)OCO5)O1`, the outcome was inactive. As for `CC1Cc2cc(O)c(O)cc2C(c2ccc(O)c(O)c2)C1C` (centres undefined), the outcome was inactive.

`CC1(O)CC(C)(O)C2=C(O1)C(=O)c1ccccc12` (centres undefined): the result was inactive. Regarding `COc1cc(O)c2c(=O)c3cc(O)c(O)cc3oc2c1`, the result was inactive.
